Consider 55 compounds from PubChem BioAssay AID1240 (Sanford-Burnham Center for Chemical Genomics, 2008).

SMILES strings stand for the structures. About 800 (1.6%) of roughly 50,000 compounds showed an effect of 50% or more. Shown is part of a subset that was picked to be rich in strong results.

Sequence of Bcl-2-like protein 10 (Homo sapiens) (Q9HD36 whole entry, looked up): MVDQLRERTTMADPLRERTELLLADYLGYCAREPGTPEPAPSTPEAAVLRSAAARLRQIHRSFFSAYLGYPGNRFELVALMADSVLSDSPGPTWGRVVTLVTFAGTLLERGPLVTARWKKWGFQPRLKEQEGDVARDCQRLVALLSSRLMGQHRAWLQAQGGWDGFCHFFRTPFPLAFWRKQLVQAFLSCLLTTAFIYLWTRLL

This assay addresses Bcl-2-like protein 10 (Homo sapiens) (UniProt Q9HD36). As to the kind of experiment: TR3 peptide-Bcl-B binding displacers, biochemical primary FP assay, phenotype converters (AID 1240).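 Also: 0% = Bcl-B with tracer peptide and DMSO and 100% = tracer peptide lacking Bcl-B.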 The conditions noted are these: GST-Bcl-B / FITC-TR3 peptide fluorescence polarization; stronger effect = higher value; compound at 3.75 mg/L. A general note: In fluorescence polarisation assays a small probe gives low polarisation when free and higher when bound to something large.
As for `Cc1cc(/C=C2\C(=O)NC(=O)N(c3ccc4c(c3)OCO4)C2=O)c(C)n1-c1ccc(F)cc1`, the displacement is 8%.

Turning to `O=C(O)/C=C\C(=O)Nc1ccc(C(=O)c2ccccc2)cc1`, the displacement came to 3.2%.

Turning to `CCCOc1ccc(Cl)cc1/C=C(/C#N)c1nc2ccc(C)cc2[nH]1`, the displacement was 15.5%.

As for `CCOC(=O)C1=C(O)/C(=C/c2ccc(Cl)cc2)SC1=Nc1ccc(C)cc1`, the displacement is 5.9%.

For `O=C1/C(=C/c2ccc3c(c2)OCO3)SC(=S)N1Cc1ccco1`, the displacement came out at 94.5%.

For `CCOC(=O)C1=C(C)N=c2s/c(=C\c3ccc(N4CCOCC4)o3)c(=O)n2C1c1ccc(SC)cc1` (stereo not given), the displacement came to -55.4%.

As to `C=CCN1C(=O)/C(=C\c2ccc(-c3ccc(F)cc3)o2)C(=O)NC1=S`, the displacement amounted to -3.3%.

With `CC(=O)Nc1nonc1-c1nc2ccccc2n1Cc1ccc(C(C)(C)C)cc1`, the displacement turned out to be 52.2%.

Turning to `CCC(=O)N1CCN(c2nc3ccc([N+](=O)[O-])cc3s2)CC1`, the displacement came to -8.8%.

For the compound `CCOc1ccc(Cc2c(C)nc3c(C)cccc3c2Cl)cc1`, the displacement is -5.7%.

With `COc1cccc(NC(=O)c2cc(Cl)ccc2Cl)c1`, the displacement is 11.1%.

As for `FC(F)(F)c1ccccc1CN1CCN(Cc2c[nH]c3ccccc23)CC1`, the displacement is -5.2%.

For `Cc1c(NC(=O)CSc2nnc(-c3cccc(F)c3)n2-c2ccccc2)c(=O)n(-c2ccccc2)n1C`, the displacement is 13.4%.

On to `O=C(CC1Nc2ccccc2NC1=O)Nc1cccc(C(=O)O)c1` (stereo not given), for which the displacement was -2.4%.

For the compound `COC(=O)CN1C(=O)/C(=C\c2cccc(O)c2)SC1=S`, the displacement is 0%.

In the case of `COC(=O)c1ccc(C(=O)OC)c(NC(=O)COc2ccccc2Cl)c1`, the displacement was found to be 73.8%.

`CCOc1ccccc1/C=N/Nc1nnc(-c2ccccc2)c(=O)[nH]1`: the displacement was determined as -10.7%.

In the case of `O=C(c1nn2c(C(F)(F)F)cc(-c3ccccc3)nc2c1Cl)N1CCCC1`, the displacement is 22.7%.

As for `COc1cc(/C=C2\C(=O)NC(=O)N(c3ccc(C)cc3)C2=O)ccc1OCc1ccc([N+](=O)[O-])cc1`, the displacement was determined as 70%.

As to `O=C1N=c2ccc(Cl)cc2=C1c1sc(NS(=O)(=O)Cc2ccccc2)nc1O`, the displacement was found to be -7.2%.

Take `COC(=O)CN1C(=O)/C(=C/c2cc(OC)ccc2OC)SC1=S`: the displacement worked out at -14.6%.

Turning to `CCc1cc(C)cc(OCCn2cc(C=C3C(=O)NC(=S)NC3=O)c3ccccc32)c1`, the displacement was found to be 14.7%.

`CCOc1ccc(Nc2ccc3noc4c3c2C(=O)c2ccccc2-4)cc1`: the displacement is -2%.

Turning to `Cc1cc(C(=O)N/N=C/c2ccc(Br)c([N+](=O)[O-])c2)n[nH]1`, the displacement was 5.2%.

On to `CCOc1ccc(S(=O)(=O)N(CC(=O)NC)c2ccc(C)cc2)cc1`, for which the displacement was 1.7%.

For `COc1cccc(-n2c(O)c(C(c3ccccn3)c3c(O)n(-c4cccc(OC)c4)c(=O)[nH]c3=O)c(=O)[nH]c2=O)c1`, the displacement turned out to be 67.7%.

Turning to `CCCCOC(=O)c1cccc(NC(=O)COc2ccc3c(C)cc(=O)oc3c2)c1`, the displacement worked out at -41.8%.

In the case of `O=c1[nH]c(/C=C/c2ccccc2)c([N+](=O)[O-])c(=O)[nH]1`, the displacement was 18.1%.

In the case of `O=C(COc1ccc2cc(-c3nc4ccccc4s3)c(=O)oc2c1)OCc1ccccc1`, the displacement was found to be 53.3%.

Turning to `CCN(CC)c1ccc(NC(=O)c2ccc3ccccc3n2)cc1`, the displacement stood at 1.3%.

Regarding `Cc1ccc(/C=C2\SC(=S)N(CCc3ccccc3)C2=O)cc1`, the displacement was determined as 17%.

Turning to `CCOC(=O)c1ccc2c3c(onc13)-c1ccccc1C2=O`, the displacement was determined as 120%.

As for `CCOc1cccc(N2C(=O)NC(=O)/C(=C\c3ccc(Sc4ccccc4)o3)C2=O)c1`, the displacement is 4%.

As for `COc1ccccc1/C=C1/SC(=O)N(CNc2cccc(Cl)c2)C1=O`, the displacement came out at 9.1%.

Regarding `O=C(N/N=C/c1cccnc1)c1ccco1`, the displacement was 18.4%.

Consider `Cc1ccc2nc(-c3ccc(NC(=O)c4ccc5c(c4)OCCO5)cc3)sc2c1`, for which the displacement amounted to 73.2%.

With `CNc1ccc([N+](=O)[O-])cc1N/C=C1\CCc2ccccc2C1=O`, the displacement came to 126%.

For `O=C(Nc1ccc2c(c1)OCCO2)c1ccc(Br)cc1`, the displacement stood at -0.2%.

As to `CSc1nc(-c2ccccc2)nc2[nH]c(-c3ccccc3)cc(=O)c12`, the displacement was 44.4%.

Turning to `Cc1cc(/C=C2/SC(=S)NC2=O)c(C)n1-c1ccc(F)cc1`, the displacement was -6.4%.

On to `COc1ccc(C(=O)CN2CCN(CCN3C(=O)c4cccc5cccc(c45)C3=O)CC2)cc1`, for which the displacement is 9.4%.

With `COc1ccc(N2C(=O)/C(=C/c3cn(-c4ccccc4)nc3-c3cccs3)SC2=S)cc1`, the displacement was 0.4%.

Take `COc1cccc(OC)c1C(=O)NCc1ccc(C)cc1`: the displacement was 2.7%.

On to `COc1ccc(CCN=CC2=C(O)CC(c3ccccc3)CC2=O)cc1OC` (stereo not given), for which the displacement was 1.2%.

Take `Cc1sccc1/C=N/NC(=O)C1CC1`: the displacement was 3%.

Turning to `O=C(COc1ccc2ccc(=O)oc2c1)OCc1ccccc1`, the displacement was determined as 10.9%.

On to `Clc1ccc(CN2CCN(/N=C/c3ccc(Br)s3)CC2)cc1`, for which the displacement was 14.6%.

For the compound `COC(=O)C1=C(C)N(c2ccc(Cl)cc2)/C(=C\c2ccc(OCC(=O)Nc3ccccc3OC)cc2)C1=O`, the displacement is 10.4%.

Regarding `CCN(CC)C(=O)c1cnn(-c2ccccc2)c1NC(=O)c1ccccc1Cl`, the displacement is 9.1%.

Turning to `Cc1cc(N2C(=O)NC(=O)/C(=C\c3ccc(N4CCCCC4)o3)C2=O)ccc1Br`, the displacement came out at 55.5%.

For `COC(=O)c1cc(C(=O)Nc2cc(C)ccn2)cc([N+](=O)[O-])c1`, the displacement was 3.9%.

As for `Cc1ccc2nc(/C(C#N)=C\c3ccc(Br)cc3)[nH]c2c1`, the displacement turned out to be 136%.

As for `CCOC(=O)C1=C(C)N=c2s/c(=C\c3ccc(N(CC)CC)o3)c(=O)n2C1c1ccc(OC)c(OC)c1` (stereo not given), the displacement came to -25%.

As for `CC1(C)OC(=O)C(=Cc2ccc(-c3ccc(Cl)cc3Cl)o2)C(=O)O1`, the displacement was 34.4%.

In the case of `N#Cc1c(/N=C/c2cc([N+](=O)[O-])c(N3CCOCC3)cc2N2CCOCC2)sc2c1CCCC2`, the displacement was 14.5%.
